Of roughly 7,900 targets only a part is listed; those with a hit were picked by preference. About 0.6% of all pairs of compound and target were hits.
Key:
Test in all cases: log2 fold change, soluble protein after heating vs DMSO (PISA); higher = thermal stabilisation; K562 cells, 10 uM, 30 min; active = over 0.2 and 3.5 SD of the protein, either way, in both replicates (recomputed)
[1] = compound: C#Cc1cccc(Nc2ncnc3cc(OCCOC)c(OCCOC)cc23)c1 [erlotinib]
Summary of the method: (§1)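 Aliquots of K562 cells (2×10^6 cells/mL) treated with 10 μM compound for 30 min were heated for 3 min over 48°C-58°C. After pooling and extraction in PBS with 0.5% NP-40 at 4°C, soluble protein from a 21,000xg, 90 min spin was quantified by TMTpro 16plex LC-MS/MS with channel sums equalised. Thermal stability is expressed against control samples, from duplicates, as a log2 fold change.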

[2] = compound: C/C(=N\NC(=O)C1=CC(=CC=C1)S(=O)(=O)N2CCOCC2)/C3=C(C=CC(=C3)Cl)O
Summary of the method: as §1

[3] = compound: C1=CC(=C(C=C1Cl)C2=NC3=NC=CN=C3C(=N2)NC4=CC=NC=C4)F
Summary of the method: as §1

[4] = compound: C1=CC(=CC=C1C2=NC3=C(N2)C=C(C=C3)C(=O)N)OC4=CC=C(C=C4)Cl
Summary of the method: as §1

[5] = compound: C1=CC2=C(C=CC(=C2)/C=C\3/C(=O)NC(=NCC4=CC=CS4)S3)N=C1
Summary of the method: as §1

[6] = compound: C1=CC2=NC=CN=C2C=C1/C=C/3\C(=O)NC(=O)S3
Summary of the method: as §1

[7] = compound: C1=CC=C(C=C1)C2=NC(=C(N2)C3=CC=NC=C3)C4=CC(=C(C=C4)Cl)O
Summary of the method: as §1

[8] = compound: C1=CC=C2C(=C1)C3=NNC4=CC=CC(=C43)C2=O
Summary of the method: as §1

[9] = compound: C1CCN(C1)C(=O)NC2=CC=CC(=C2)NC3=NC=C(C(=N3)NCCC4=CN=CN4)Br
Summary of the method: as §1

[10] = compound: C1CN(CCC1(CC2=CC=C(C=C2)Cl)N)C3=NC=NC4=C3C=CN4
Summary of the method: as §1

[11] = compound: C1COCCN1CCN2C3=CC=CC=C3N=C2NC(=O)C4=CC(=CC=C4)[N+](=O)[O-] [IRAK-1-4 Inhibitor I]
Summary of the method: as §1

[12] = compound: C=CC(=O)N1CCC[C@@H](n2nc(-c3ccc(Oc4ccccc4)cc3)c3c(N)ncnc32)C1 [ibrutinib]
Summary of the method: as §1

[13] = compound: CC(=O)c1cnc2ccc(-c3cc(Cl)c(O)c(Cl)c3)nc2c1N[C@H]1CC[C@H](CN(C)C)CC1
Summary of the method: as §1

[14] = compound: CC(C)(C)Cn1c(N)nc2ccc(-c3[nH]c(C(C)(C)C)nc3-c3ccc(F)cc3)nc21 [ralimetinib]
Summary of the method: as §1

[15] = compound: CC(C)(O)CC(=O)NCCn1ccc2ncnc(Nc3ccc(Oc4cccc(C(F)(F)F)c4)c(Cl)c3)c21
Summary of the method: as §1

[16] = compound: CC(C)C1=C2N=C(C=C(N2N=C1)NCC3=CC=CC=C3)NCCCCCCN
Summary of the method: as §1

[17] = compound: CC(C)C[C@@H](C=O)NC(=O)[C@H](CC(C)C)NC(=O)[C@H](CC(C)C)NC(=O)OCc1ccccc1
Summary of the method: as §1

[18] = compound: CC(C)N(C[C@H]1O[C@@H](n2cnc3c(N)ncnc32)[C@H](O)[C@@H]1O)[C@H]1C[C@@H](CCc2nc3cc(C(C)(C)C)ccc3[nH]2)C1 [pinometostat]
Summary of the method: as §1

[19] = compound: CC1=C(C(CC(=O)N1)C2=CC=C(C=C2)C(F)(F)F)C(=O)NC3=C(C=C4C(=C3)C=NN4)F
Summary of the method: as §1

[20] = compound: CC1=C(C2=C(C=C1)C(=O)C3=CC=CC=C3N2CCCN)C
Summary of the method: as §1

Measured: log2 fold change

UTP4 (UniProt Q969X6)
Sequence of UniProt Q969X6 (Q969X6 whole entry, looked up): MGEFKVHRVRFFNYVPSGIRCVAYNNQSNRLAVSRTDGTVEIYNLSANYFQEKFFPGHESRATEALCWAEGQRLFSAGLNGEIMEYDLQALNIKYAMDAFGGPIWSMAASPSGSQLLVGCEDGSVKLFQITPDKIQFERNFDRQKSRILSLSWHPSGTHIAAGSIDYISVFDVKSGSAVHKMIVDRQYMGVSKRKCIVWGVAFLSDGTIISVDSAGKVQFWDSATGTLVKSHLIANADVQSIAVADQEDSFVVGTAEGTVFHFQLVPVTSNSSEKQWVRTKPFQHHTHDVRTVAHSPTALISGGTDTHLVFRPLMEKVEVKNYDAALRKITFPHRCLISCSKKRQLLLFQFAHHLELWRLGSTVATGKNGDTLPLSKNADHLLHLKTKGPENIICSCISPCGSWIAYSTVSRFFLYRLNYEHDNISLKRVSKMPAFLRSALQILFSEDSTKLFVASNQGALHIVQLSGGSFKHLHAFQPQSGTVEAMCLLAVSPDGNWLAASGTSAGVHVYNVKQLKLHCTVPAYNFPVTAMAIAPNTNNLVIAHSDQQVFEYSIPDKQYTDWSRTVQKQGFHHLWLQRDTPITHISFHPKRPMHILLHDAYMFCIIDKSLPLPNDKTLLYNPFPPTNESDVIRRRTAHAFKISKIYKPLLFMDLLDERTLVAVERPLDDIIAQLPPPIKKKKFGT
inactive: [1] -0.05 | [2] -0.07 | [3] -0.009 | [4] 0.005 | [5] -0.082 | [6] 0.026 | [7] -0.022 | [8] 0.012 | [9] 0 | [10] 0.06 | [11] 0.003 | [12] 0.002 | [13] 0.02 | [14] -0.07 | [15] 0.045 | [17] -0.014 | [18] -0.017 | [19] -0.019
active: [16] 0.233 | [20] 0.343

UBA52 (UniProt P62987)
inactive: [1] -0.113 | [2] -0.266 | [3] -0.659 | [4] 0.093 | [5] -0.311 | [6] -0.024 | [7] -0.029 | [8] -0.082 | [9] 0.165 | [10] -0.04 | [11] -0.098 | [12] 0.091 | [13] 0.21 | [14] 0.139 | [15] 0.107 | [16] 0.044 | [17] 0.147 | [18] 0.358 | [20] -0.532

VPS51 (UniProt Q9UID3)
Sequence of UniProt Q9UID3 (Q9UID3 whole entry, looked up): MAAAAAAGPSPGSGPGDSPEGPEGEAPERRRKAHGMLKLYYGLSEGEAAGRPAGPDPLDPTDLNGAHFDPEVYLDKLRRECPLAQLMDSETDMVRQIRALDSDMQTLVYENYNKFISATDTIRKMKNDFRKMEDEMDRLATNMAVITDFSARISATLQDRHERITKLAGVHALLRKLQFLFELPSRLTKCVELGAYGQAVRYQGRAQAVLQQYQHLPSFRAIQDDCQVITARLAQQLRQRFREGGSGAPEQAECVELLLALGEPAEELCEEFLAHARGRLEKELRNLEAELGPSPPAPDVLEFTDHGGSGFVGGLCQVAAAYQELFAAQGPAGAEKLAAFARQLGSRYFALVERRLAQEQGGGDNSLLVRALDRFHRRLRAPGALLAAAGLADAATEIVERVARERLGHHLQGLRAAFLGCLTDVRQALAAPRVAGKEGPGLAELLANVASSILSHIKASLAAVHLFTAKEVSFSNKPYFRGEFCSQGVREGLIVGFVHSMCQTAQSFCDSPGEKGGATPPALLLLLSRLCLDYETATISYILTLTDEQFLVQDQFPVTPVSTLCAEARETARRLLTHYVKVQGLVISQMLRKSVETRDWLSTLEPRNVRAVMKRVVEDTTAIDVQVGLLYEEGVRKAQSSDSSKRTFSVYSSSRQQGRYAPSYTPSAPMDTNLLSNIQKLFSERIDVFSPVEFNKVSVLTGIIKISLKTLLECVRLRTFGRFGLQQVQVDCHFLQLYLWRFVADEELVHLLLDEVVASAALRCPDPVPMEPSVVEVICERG
inactive: [1] -0.003 | [2] 0.123 | [3] -0.02 | [4] -0.01 | [5] -0.002 | [6] 0.035 | [7] -0.014 | [8] -0.016 | [9] -0.029 | [10] -0.02 | [11] 0.016 | [12] -0.015 | [13] 0.009 | [14] 0.024 | [15] -0.042 | [16] -0.115 | [17] 0.001 | [18] 0.05 | [19] 0.033 | [20] 0.105

TRIM5 (UniProt Q9C035)
inactive: [1] -0.061 | [2] 0.075 | [3] 0.111 | [4] 0.162 | [5] 0.012 | [7] -0.182 | [8] 0.019 | [9] -0.077 | [10] -0.01 | [13] 0 | [14] 0.094 | [15] -0.045 | [16] -0.176 | [17] 0.391 | [20] 0.047

UBE3D (UniProt Q7Z6J8)
Sequence of UniProt Q7Z6J8 (Q7Z6J8 whole entry, looked up): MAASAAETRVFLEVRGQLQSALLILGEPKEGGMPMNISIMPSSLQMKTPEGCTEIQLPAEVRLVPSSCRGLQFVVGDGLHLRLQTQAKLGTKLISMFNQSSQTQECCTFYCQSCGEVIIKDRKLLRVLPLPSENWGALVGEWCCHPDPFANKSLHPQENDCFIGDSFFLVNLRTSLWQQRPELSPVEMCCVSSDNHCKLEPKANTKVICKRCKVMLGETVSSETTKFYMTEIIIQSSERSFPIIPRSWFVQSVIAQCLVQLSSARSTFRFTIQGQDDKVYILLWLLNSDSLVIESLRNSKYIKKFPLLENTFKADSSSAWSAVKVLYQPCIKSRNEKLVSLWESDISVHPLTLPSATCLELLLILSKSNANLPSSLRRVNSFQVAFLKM
inactive: [1] -0.014 | [2] -0.018 | [3] 0.033 | [4] 0.022 | [5] 0.003 | [6] -0.076 | [7] 0.013 | [8] -0.006 | [9] -0.114 | [10] 0.079 | [11] 0.029 | [12] 0.047 | [13] 0.026 | [14] 0.015 | [15] 0.088 | [16] 0.011 | [17] -0.061 | [18] -0.012 | [19] -0.045 | [20] 0.051

UBE4B isoform 4 (UniProt O95155)
Sequence of UniProt O95155 (O95155 whole entry, looked up): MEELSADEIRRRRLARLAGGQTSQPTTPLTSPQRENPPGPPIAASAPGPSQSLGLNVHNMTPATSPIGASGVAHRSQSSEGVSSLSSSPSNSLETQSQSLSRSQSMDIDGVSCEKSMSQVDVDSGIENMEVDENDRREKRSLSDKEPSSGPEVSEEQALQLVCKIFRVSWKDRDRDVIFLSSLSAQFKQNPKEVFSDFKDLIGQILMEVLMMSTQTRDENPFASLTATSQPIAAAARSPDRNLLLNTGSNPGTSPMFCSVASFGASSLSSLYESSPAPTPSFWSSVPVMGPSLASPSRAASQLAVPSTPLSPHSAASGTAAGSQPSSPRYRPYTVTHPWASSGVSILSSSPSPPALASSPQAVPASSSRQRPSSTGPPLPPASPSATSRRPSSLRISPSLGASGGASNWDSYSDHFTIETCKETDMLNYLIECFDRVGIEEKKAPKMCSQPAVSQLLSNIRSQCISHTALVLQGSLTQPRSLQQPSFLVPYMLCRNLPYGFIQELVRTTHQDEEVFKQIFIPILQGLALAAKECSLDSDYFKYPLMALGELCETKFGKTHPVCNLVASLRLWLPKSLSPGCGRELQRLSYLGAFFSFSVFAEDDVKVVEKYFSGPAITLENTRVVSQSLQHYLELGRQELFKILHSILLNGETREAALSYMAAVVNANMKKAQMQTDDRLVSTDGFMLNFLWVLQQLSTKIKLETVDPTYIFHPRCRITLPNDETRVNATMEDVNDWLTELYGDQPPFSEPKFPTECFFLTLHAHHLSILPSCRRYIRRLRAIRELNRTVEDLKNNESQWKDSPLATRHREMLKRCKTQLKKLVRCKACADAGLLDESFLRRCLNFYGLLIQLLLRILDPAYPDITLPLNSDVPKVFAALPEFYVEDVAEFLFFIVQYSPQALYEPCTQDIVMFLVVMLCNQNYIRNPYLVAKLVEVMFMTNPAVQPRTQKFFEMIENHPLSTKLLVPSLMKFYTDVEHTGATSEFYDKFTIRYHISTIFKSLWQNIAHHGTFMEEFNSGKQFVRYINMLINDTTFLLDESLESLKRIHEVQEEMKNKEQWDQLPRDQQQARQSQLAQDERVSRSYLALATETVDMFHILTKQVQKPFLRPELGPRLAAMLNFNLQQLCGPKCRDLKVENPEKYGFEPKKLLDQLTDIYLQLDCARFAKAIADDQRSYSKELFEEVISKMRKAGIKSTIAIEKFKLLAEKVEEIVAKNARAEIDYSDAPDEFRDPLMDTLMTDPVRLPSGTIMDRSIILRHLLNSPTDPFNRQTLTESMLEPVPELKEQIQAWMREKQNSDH
inactive: [1] -0.01 | [2] 0.026 | [3] 0.041 | [4] -0.016 | [5] 0 | [6] 0.055 | [7] 0.026 | [8] -0.013 | [9] -0.008 | [10] -0.025 | [11] 0.008 | [12] -0.031 | [13] 0.006 | [14] 0.057 | [15] -0.117 | [16] -0.041 | [17] 0.047 | [18] 0 | [19] 0.004 | [20] -0.005

TRABD (UniProt Q9H4I3)
active: [16] 0.416
inactive: [1] -0.057 | [2] -0.023 | [3] -0.029 | [4] 0.016 | [5] 0.032 | [6] -0.049 | [7] 0.121 | [8] 0.074 | [9] -0.077 | [10] 0.071 | [11] -0.046 | [12] 0.007 | [13] -0.032 | [14] 0.073 | [15] 0.277 | [17] 0.045 | [18] 0.018 | [19] -0.005 | [20] -0.005

TTC38 (UniProt Q5R3I4)
Sequence of UniProt Q5R3I4 (Q5R3I4 whole entry, looked up): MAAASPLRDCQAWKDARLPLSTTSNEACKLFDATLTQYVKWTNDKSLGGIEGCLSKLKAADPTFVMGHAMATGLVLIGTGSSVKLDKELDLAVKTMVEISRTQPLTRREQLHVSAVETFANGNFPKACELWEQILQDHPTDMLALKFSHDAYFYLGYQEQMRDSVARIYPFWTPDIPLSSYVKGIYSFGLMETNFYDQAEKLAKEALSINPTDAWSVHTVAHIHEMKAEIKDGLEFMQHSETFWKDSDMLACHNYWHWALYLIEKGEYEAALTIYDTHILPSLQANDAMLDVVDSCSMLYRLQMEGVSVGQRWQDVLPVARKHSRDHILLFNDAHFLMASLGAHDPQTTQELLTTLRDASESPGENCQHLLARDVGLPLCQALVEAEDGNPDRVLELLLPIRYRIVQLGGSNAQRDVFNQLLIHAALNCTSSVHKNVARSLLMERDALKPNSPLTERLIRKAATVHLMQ
inactive: [2] 0.032 | [3] 0.082 | [4] 0.072 | [5] 0.021 | [6] -0.002 | [7] 0.035 | [8] 0.09 | [9] -0.06 | [10] 0.025 | [11] 0.129 | [12] -0.048 | [13] 0.023 | [14] 0.017 | [15] -0.204 | [16] -0.06 | [17] -0.195 | [18] 0.027 | [19] -0.081
active: [1] 0.749 | [20] 0.801

TTC33 (UniProt Q6PID6)
Sequence of UniProt Q6PID6 (Q6PID6 whole entry, looked up): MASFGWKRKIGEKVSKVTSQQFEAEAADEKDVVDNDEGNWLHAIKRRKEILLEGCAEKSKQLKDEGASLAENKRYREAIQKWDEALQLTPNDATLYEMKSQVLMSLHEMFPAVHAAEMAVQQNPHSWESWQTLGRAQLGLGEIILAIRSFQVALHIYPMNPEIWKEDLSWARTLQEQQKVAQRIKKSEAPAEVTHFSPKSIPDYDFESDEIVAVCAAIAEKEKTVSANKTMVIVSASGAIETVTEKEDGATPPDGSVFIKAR
inactive: [1] 0.065 | [2] -0.035 | [3] 0.019 | [4] 0.001 | [5] 0.176 | [6] -0.107 | [7] -0.045 | [8] -0.038 | [11] 0.059 | [12] 0.058 | [13] -0.121 | [14] 0.009 | [15] -0.023 | [16] -0.075 | [17] 0.139 | [18] 0.111

TMEM164 (UniProt Q5U3C3)
Sequence of UniProt Q5U3C3 (Q5U3C3 whole entry, looked up): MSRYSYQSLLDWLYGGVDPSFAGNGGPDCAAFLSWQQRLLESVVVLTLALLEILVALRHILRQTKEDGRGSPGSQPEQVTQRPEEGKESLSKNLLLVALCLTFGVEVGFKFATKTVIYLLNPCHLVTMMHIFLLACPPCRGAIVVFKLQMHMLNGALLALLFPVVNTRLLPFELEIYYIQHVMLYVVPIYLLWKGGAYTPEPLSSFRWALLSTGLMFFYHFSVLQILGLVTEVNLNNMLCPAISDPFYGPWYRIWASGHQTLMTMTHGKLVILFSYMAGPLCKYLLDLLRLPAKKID
inactive: [1] -0.103 | [2] 0.178 | [3] 0.041 | [4] 0.002 | [5] 0.129 | [6] 0.078 | [8] 0.017 | [9] -0.042 | [10] 0.021 | [11] 0.057 | [12] -0.036 | [13] -0.088 | [15] -0.025 | [16] -0.309 | [18] -0.073 | [19] -0.08 | [20] 0.066

VARS2, A0A0G2JL52
inactive: [1] 0.012 | [2] 0.006 | [3] -0.002 | [4] 0 | [5] 0.046 | [6] -0.006 | [7] 0.026 | [8] 0.003 | [9] 0.006 | [10] -0.01 | [11] 0.012 | [12] 0.014 | [13] -0.03 | [14] 0.064 | [15] -0.074 | [16] -0.177 | [17] 0.025 | [18] -0.014 | [19] 0.003 | [20] 0.082

UBE2J2 isoform 3 (UniProt Q8N2K1)
Sequence of UniProt Q8N2K1 (Q8N2K1 whole entry, looked up): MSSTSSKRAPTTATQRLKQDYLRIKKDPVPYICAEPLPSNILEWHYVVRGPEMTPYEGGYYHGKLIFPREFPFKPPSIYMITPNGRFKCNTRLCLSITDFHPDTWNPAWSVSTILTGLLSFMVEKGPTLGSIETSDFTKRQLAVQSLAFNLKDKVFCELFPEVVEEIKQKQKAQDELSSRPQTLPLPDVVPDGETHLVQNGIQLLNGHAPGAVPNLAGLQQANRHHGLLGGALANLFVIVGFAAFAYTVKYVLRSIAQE
inactive: [1] -0.096 | [2] 0.154 | [3] 0.026 | [4] 0.07 | [5] -0.057 | [6] 0.126 | [8] -0.039 | [9] -0.145 | [10] -0.015 | [12] 0.086 | [13] -0.017 | [15] -0.019 | [16] -0.185 | [20] 0.02

TRPT1 isoform 4 (UniProt Q86TN4)
Sequence of UniProt Q86TN4 (Q86TN4 whole entry, looked up): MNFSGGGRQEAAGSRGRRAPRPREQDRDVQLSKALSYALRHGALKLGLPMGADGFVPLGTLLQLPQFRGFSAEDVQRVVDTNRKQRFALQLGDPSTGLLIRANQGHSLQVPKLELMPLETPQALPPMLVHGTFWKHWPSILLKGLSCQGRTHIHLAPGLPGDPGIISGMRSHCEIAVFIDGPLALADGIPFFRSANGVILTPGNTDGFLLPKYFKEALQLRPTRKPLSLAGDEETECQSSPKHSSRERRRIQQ
inactive: [1] 0.021 | [2] 0.065 | [4] -0.08 | [5] 0.021 | [7] 0.043 | [8] -0.062 | [11] 0.11 | [13] -0.057 | [14] 0.011 | [16] -0.054 | [17] 0.074 | [18] 0.033

WARS1 (UniProt G3V5U1)
inactive: [3] -0.233 | [6] 0.187 | [11] 0.01 | [12] -0.158 | [15] 0.156 | [18] 0.031

UBE2D1 (UniProt P51668)
Sequence of UniProt P51668 (P51668 whole entry, looked up): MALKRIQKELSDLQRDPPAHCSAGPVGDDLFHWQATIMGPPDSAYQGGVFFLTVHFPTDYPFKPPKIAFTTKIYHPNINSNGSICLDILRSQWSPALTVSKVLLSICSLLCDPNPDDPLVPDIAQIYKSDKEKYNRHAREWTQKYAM
inactive: [1] 0.098 | [2] 0.071 | [4] 0.068 | [5] 0.057 | [6] 0.023 | [7] 0.01 | [8] -0.096 | [9] 0.022 | [10] -0.162 | [12] 0.007 | [13] 0.005 | [14] 0.003 | [16] -0.203 | [17] -0.058 | [19] 0.028 | [20] 0.117

TXNRD1 isoform 7 (UniProt Q16881)
inactive: [1] 0.107 | [3] 0.1 | [4] -0.193 | [6] 0.199 | [12] -0.209 | [15] -0.069 | [16] -0.01

TTC26
inactive: [6] 0.001 | [7] -0.005 | [9] 0.09 | [10] -0.062 | [12] 0.035 | [14] 0.204 | [17] -0.211 | [20] 0.062

WDR75 (UniProt Q8IWA0)
inactive: [2] -0.256 | [3] -0.592 | [5] 0.306 | [6] 0.091 | [7] -0.063 | [8] 0.042 | [9] -0.193 | [10] 0.021 | [11] -0.081 | [12] -0.026 | [13] -0.196 | [14] 0.189 | [15] 0.012 | [17] 0.178 | [18] 0.197 | [19] 0.058 | [20] 0.402

WARS1 (UniProt G3V277)
inactive: [1] 0.183 | [2] -0.032 | [4] -0.076 | [5] 0.25 | [6] 0.036 | [8] -0.014 | [9] 0.141 | [10] -0.008 | [11] -0.005 | [12] -0.064 | [13] -0.184 | [16] -0.009 | [18] 0.114 | [19] 0.091 | [20] 0.087

U2AF1L5 (UniProt P0DN76)
inactive: [2] 0.031 | [4] 0.022 | [5] -0.159 | [6] 0.096 | [8] -0.005 | [9] 0.153 | [10] -0.207 | [11] 0.042 | [12] -0.032 | [13] -0.389 | [16] -0.19 | [18] 0.014 | [19] -0.209 | [20] -0.067
active: [1] 1.29

Source: the supplement of paper PMC10849652
